Only a selection was taken, and hits are over-represented in it overall.
ST2 IL33 inh – inhibitors of human ST2 (IL1RL1) binding to IL-33, primary screen, biochemical, AlphaLISA; AID 1259354, 2018; 2.3% of 78,000 active; AlphaLISA ST2-Fc/biotin-IL-33 interaction, 1 h; inhibition, % for hits at 17 µM; in the data active = inhibition above about 30%
Target sequence (Q01638 whole entry, looked up): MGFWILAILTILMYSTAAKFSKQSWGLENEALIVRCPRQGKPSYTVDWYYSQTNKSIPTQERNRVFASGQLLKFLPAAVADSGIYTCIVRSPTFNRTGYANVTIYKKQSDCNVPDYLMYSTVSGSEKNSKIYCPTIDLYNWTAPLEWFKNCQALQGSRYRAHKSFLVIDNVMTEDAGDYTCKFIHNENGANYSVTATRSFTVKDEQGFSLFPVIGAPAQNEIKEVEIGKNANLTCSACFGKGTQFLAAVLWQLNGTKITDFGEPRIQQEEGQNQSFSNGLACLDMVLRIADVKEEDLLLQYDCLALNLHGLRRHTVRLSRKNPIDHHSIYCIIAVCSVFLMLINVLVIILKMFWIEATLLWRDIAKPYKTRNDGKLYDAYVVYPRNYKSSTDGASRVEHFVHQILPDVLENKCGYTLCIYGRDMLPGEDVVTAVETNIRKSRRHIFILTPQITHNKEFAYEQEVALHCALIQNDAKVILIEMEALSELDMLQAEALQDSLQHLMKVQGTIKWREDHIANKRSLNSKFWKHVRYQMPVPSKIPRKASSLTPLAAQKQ
Active calls of the source: *; i = inactive; ! = not confirmed by another sample.

SMILES | ST2 IL33 inh
O=C(O)C[C@@H]1CCN(C(=O)Cc2ccccc2)C[C@@H]1CCN1CCN(c2cccc(C(F)(F)F)c2)CC1 | i
Cc1ccc(C2C3C(=O)N(c4ccc(F)cc4)C(=O)C3N3CCCN23)cc1 (configuration not stated) | i
O=c1[nH][nH]c(=O)c2c(N=Cc3ccc(Br)s3)cccc12 | i
OC[C@H]1O[C@@H](OCCc2ccccc2)[C@H](O)[C@@H](O)[C@@H]1O | i
CCn1c(CCNC(=O)C(C)(C)C)nc2ccccc21 | i
COC(=O)C1=C(NC(=O)c2cccc3ccccc23)CCS1 | 44%*
CN1C[C@@H](NS(=O)(=O)c2ccccc2)C[C@H]1c1nc(-c2ccc(Cl)cc2)no1 | i
Cc1nn(-c2ccccc2)c(C)c1CC(=O)N(C)Cc1n[nH]c2c1CCC2 | i
COc1ccccc1CN1CC[C@H](c2nnc(C(C)(C)C)o2)C1 | i
Cc1ccc(C(N)=NC(=NS(=O)(=O)c2ccccc2)c2ccccc2)cc1 | i
CCn1cc(Cn2ccnc2-c2cc3ccccc3nc2OC)cn1 | i
COc1cc(/C=C(\C#N)c2nc(-c3ccc(Br)cc3)cs2)ccc1O | 33%*
O=c1c2sc(-c3ccc(F)cc3)cc2ncn1Cc1nc2ccccc2[nH]1 | i
COc1cccc(N2CCC(N3CCCC(N4CCN(c5ccccc5C)CC4)C3)CC2)c1 (configuration not stated) | i
Cc1cccc(N2CCN(S(=O)(=O)c3cccc4cccnc34)CC2)c1C | i
CN1C[C@@H](NC(=O)c2ccc(F)cc2)C[C@H]1c1nc(-c2ccccc2)no1 | i
COc1ccc(C(=O)N2CCN=C2SCc2cc(C)ccc2C)c(OC)c1 | i
CC(CC(=O)Nc1nc2ccc([N+](=O)[O-])cc2s1)c1ccccc1 (configuration not stated) | i
CC(=O)Nc1ccc(S(=O)(=O)N[C@H]2CO[C@H]3[C@@H]2OC[C@H]3OC(=O)Nc2ccc(C(C)C)cc2)cc1 | i
Cc1ccc(C)c(OCC(=O)Nc2ccc(C(=O)O)cc2)c1 | i
CCOc1ccc2nc(N3CCc4ccccc4C3)sc2c1 | i
COCCNC(=O)CSc1nc(-c2cccc(Cl)c2)nc2cc(=O)[nH]n12 | i
CCn1c(-c2ccccc2F)nc2cc(NC(C)=O)cc(C(=O)NCC(C)Oc3cccnc3)c21 (configuration not stated) | i
CC(=O)N[C@H]1CC[C@]2(C)CCC([C@H](C)C(=O)N3CCCC3)[C@H](O)[C@H]2[C@@H]1C (some centres not stated) | i
CCOc1ccc(C2Nc3cccc4cccc(c34)N2)cc1 | 36%*
SMILES | ST2 IL33 inh
COc1ccc2cc3cc(C(=O)NCCCN4CCCC4)oc3nc2c1 | 33%*!
Cn1c(=O)c2c(nc(Br)n2Cc2ccc(F)cc2)n(C)c1=O | i
Cc1cc(C)c(/C=C/C(=O)c2cccs2)c(C)c1 | 44%*
COc1cc(C=Nc2c(-c3ccco3)nc3ccc(Cl)cn23)ccc1O | 43%*
CCOc1ccc(NC(=O)CC(=O)N2CCCn3cncc3C2)cc1 | i
Cc1nc2c(c(=O)n1C)CCN(C(=O)Nc1ccc3c(c1)OCO3)CC2 | i
COc1ccc(CCC(=O)NCCc2cccc(Cl)c2)cc1 | i
CCc1ccc(N=Cc2cc(Br)ccc2O)cc1 | 36%*
CC1(C)CC(=O)C2=C(C1)N(c1ccc(S(N)(=O)=O)cc1)C(N)=C(C#N)C2c1ccco1 (configuration not stated) | i
Cc1ccc2oc(-c3ccc(F)cc3)nc2c1 | i
O=C(/C=C(/c1ccccc1)N1CCOCC1)c1ccc([N+](=O)[O-])cc1 | 39%*
CCc1cc(CN2CC[C@@H](c3ccc4ccccc4c3)[C@H](O)C2)on1 | i
CCOc1ccc(C(=O)Nc2nc3ccc4nc(C)sc4c3s2)cc1 | i
C=CCc1cccc(C=Nc2ccc(Br)cc2)c1O | 39%*
O=C(Cn1cnc2c(cnn2-c2ccccc2)c1=O)NCc1ccc2c(c1)OCO2 | i
CCN(CC)c1ccc(C=NS(=O)(=O)c2ccc(C)cc2)cc1 | i
O=C(CSc1nc2ccccc2c(=O)n1-c1ccccc1)c1cccs1 | i
Cc1nc2c(ccc3nc(NC(=O)c4ccccc4)sc32)s1 | i
N#Cc1nc(COc2ccccc2Cl)oc1N1CCN(Cc2ccccc2)CC1 | 58%*
Cc1ccc(-n2c(SC(C)C)nc3c(c2=O)SCC3)cc1 | 36%*!
CSc1ccc(CNS(=O)(=O)c2ccc3[nH]cc(C(=O)O)c(=O)c3c2)cc1 | i
CC(=O)c1ccc(NC(=O)c2cc(-c3ccco3)on2)cc1 | i
COc1ccc2cc3cc(C(=O)NCCCN4CCN(Cc5ccccc5)CC4)oc3nc2c1 | i
COc1ccc(S(=O)(=O)NCCC2=CCCCC2)cc1OC | i
COC(=O)C1C(=O)C2=C(CC1C)NC(C)=C(C(=O)OCCOC(C)C)C2c1ccc(C)s1 (configuration not stated) | i
SMILES | ST2 IL33 inh
Cc1ccc(NC(=O)c2cccc(F)c2)cc1[N+](=O)[O-] | i
Cc1ccccc1OCc1nnc(SCC(=O)NCCc2ccccc2)n1C | i
Cc1ccc(C2(O)CCN(c3nc4ccccc4s3)CC2)nc1 | i
O=C1c2ccc([N+](=O)[O-])cc2C(=O)N1c1c[nH]c(=O)[nH]c1=O | i
CCOc1ccc(S(=O)(=O)N2CCSC2c2ccc(OC)c([N+](=O)[O-])c2)cc1 (configuration not stated) | i
O=C(CCSc1nc2ccccc2o1)Nc1ccccc1Br | i
COc1ccc(OCC(=O)Nc2ccc(S(=O)(=O)Nc3cc(C)ccc3C)cc2)cc1 | i
Cc1ccc(OCC(=O)Nc2ccc(Cl)cc2[N+](=O)[O-])cc1 | i
CCOCC1CCN(S(=O)(=O)c2sc3c(c2C(=O)O)CCNC3)CC1 | i
COC(=O)[C@@H]1Cc2ncn(Cc3ccc(Cl)cc3)c2CN1Cc1ccc(F)cc1 | i
O=C(Nc1ccccc1)Oc1ccc(Cl)cc1Br | i
CCOC(=O)c1[nH]ncc1CN1CCN(Cc2ccc(C)o2)C(CCO)C1 (configuration not stated) | i
Cc1ccc([N+](=O)[O-])cc1N1C(=O)CC(Nc2ccc(N3CCOCC3)cc2)C1=O (configuration not stated) | 52%*
CCn1ccnc1CNc1nc2nonc2nc1N1CCCC1 | i
O=C(NCc1ccc2c(c1)OCO2)C1CC(=O)N(c2ccccc2)C1 (configuration not stated) | i
COc1ccccc1OCCCOc1ccc(/C=C2/C(=N)N3C=CSC3=NC2=O)cc1OC | 34%*
O=C(O)c1cccc(N=Cc2cccc([N+](=O)[O-])c2O)c1 | i
CC(Cc1c[nH]c2ccccc12)NC(N)=O (configuration not stated) | i
c1ccc(CNc2nc(-c3ccccn3)cs2)cc1 | 36%*
O=C(c1cn(CC2COc3ccccc3O2)nn1)N1CCC(CN2CCOCC2)CC1 (configuration not stated) | i
O=[N+]([O-])c1cc2c(cc1CN1CCN(c3cccc(Cl)c3)CC1)OCO2 | 36%*
CC1(C(=O)NC2CCCCC2)CCC(=O)N1Cc1ccc(F)cc1Cl (configuration not stated) | i
O=C(CSc1nnc2c(n1)[nH]c1ccccc12)NCCc1ccccc1 | i
